Only some compounds are listed: those with a hit (about 19% of all), similar ones and a draw of the others.
IL-1B inflam inh = blocks inflammasome-driven IL-1 beta release; hit rate 4.7% among 360,000; activity change, % at 57.5 µM; AID 743279; THP-1 LPS/ATP IL-1B secretion, AlphaLISA, 16 h; stronger effect = lower value; in the data active means activity change below about -50%; inconclusive means mostly about -30% to -49%; further: on the % scale 0 is the no-effect control and ±100 the full control effect
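Secreted IL-1B measured by AlphaLISA bead assay after 16 h compound exposure of THP-1 cells; compounds (final up to 57.5 uM) added 1 h before LPS (250 ng/mL) and ATP (1.25 mM) stimulation; lower signal means less secretion.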
TDP1 cell CPT = growth inhibition of DT40 Tdp1-/-;hTDP1 cells with camptothecin (screen for TDP1 inhibitors). hit rate 12% among 420,000. Potency, µM (doses to about 46.2 µM), for inactives: top-dose activity change, negative = growth inhibition, actives largely listed as inhibitors. AID 686979. chicken DT40 Tdp1-/-;hTDP1 cells + 20 nM CPT, ATP luminescence, 48 h; further: potency means the concentration at half of the fitted maximal effect; on the % scale 0 is the no-effect control and ±100 the full control effect; nearly all actives have a fitted effect of over 55% in size
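Cell growth measured by CellTiter-Glo luminescence after a minimum 48 h, 37 C compound exposure with 20 nM CPT in Tdp1-knockout DT40 cells stably expressing hTDP1, seeded 400/well; qHTS titration format.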
HepG2 tox-1 = kills HepG2 cells in TGF-b inhibitor counter-screen | HepG2 CAGA-GFP viability, ATP luminescence, 18 h | Potency, µM (titrated, usually from 46.1 µM), without a hit: at the highest dose activity change, negative = cytotoxicity, hits mostly cytotoxic | hit rate 0.76% among 410,000; further: potency means the concentration at half of the fitted maximal effect
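HepG2 CAGA-GFP cells (1000/well, DMEM with 1% FBS) received compound, then TGF-beta at 500 pg/mL final, and were incubated 18 hours at 37 degrees C. Viability was read by CellTiter-Glo luminescence. Media-only wells were set as complete cell-killing and DMSO as no toxicity.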
DT40 TDP1 no CPT = qHTS for Inhibitors of human tyrosyl-DNA phosphodiesterase 1 (TDP1): qHTS in cells in absence of CPT; DT40 Tdp1-/- hTDP1 cells, no CPT, ATP luminescence, 48 h; Potency, µM (top dose mostly 46.2 µM), without a hit: at the top dose activity change, negative = growth inhibition, hits mostly inhibitors; hit rate 15% among 420,000; further: potency means the concentration at half of the fitted maximal effect; on the % scale 0 is the no-effect control and ±100 the full control effect; nearly all actives have a fitted effect of over 55% in size
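Cells were dispensed at 400 per well, compounds added by pin tool, plates incubated ≥48 hr at 37 °C, then CellTiter-Glo added for 30 min at room temperature before luminescence reading. Line: DT40 Tdp1-/- complemented with hTDP1; camptothecin omitted.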
TDP1 block = inhibitors of human tyrosyl-DNA phosphodiesterase TDP1; Potency, µM (highest dose often 130 µM), without a hit: top-dose activity change, negative = inhibition, hits mostly inhibitors; Q9NUW8; hit rate 0.28% among 350,000; recombinant TDP1, AlphaScreen DNA substrate cleavage; further: potency means the concentration at half of the fitted maximal effect; on the % scale 0 is the no-effect control and ±100 the full control effect; nearly all actives have a fitted effect of over 40% in size
Target sequence (Q9NUW8 whole entry, looked up): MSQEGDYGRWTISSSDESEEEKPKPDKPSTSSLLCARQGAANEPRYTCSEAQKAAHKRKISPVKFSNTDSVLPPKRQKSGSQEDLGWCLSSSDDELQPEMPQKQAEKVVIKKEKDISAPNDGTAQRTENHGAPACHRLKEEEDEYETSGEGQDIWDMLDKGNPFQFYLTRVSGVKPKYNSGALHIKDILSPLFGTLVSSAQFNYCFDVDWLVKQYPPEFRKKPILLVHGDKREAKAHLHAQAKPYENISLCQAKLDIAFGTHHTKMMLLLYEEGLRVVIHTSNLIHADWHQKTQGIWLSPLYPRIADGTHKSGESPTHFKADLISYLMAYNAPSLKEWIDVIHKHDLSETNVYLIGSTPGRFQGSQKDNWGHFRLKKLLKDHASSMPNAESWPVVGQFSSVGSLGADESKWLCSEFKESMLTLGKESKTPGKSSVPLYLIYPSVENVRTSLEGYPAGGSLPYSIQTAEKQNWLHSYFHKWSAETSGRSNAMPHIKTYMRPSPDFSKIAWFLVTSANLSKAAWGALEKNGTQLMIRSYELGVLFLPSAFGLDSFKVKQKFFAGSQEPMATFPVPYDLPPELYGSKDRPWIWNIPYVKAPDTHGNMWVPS
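Signal: AlphaScreen proximity between streptavidin donor and anti-FITC acceptor beads on intact substrate. Reaction: Tdp1 1 nM, substrate 15 nM final, 5 min RT after 15 min compound preincubation.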
TGFb inhibitor = inhibitors of TGF-b signaling. HepG2 CAGA-GFP TGF-b/SMAD3 reporter, GFP fluorescence, 18 h; TGF-beta stimulated, 500 pg/mL final. Potency, µM (series often up to 46.1 µM), without a hit: at the top dose activity, negative = inhibition, actives largely listed as inhibitors. hit rate 1.2% among 410,000; further: potency means the concentration at half of the fitted maximal effect; on the % scale 0 is the no-effect control and ±100 the full control effect; nearly all actives have a fitted effect of over 65% in size
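HEPG2 CAGA-GFP reporter cells (1000/well, DMEM with 1% FBS) received compounds, then recombinant TGF-beta at 500 pg/mL final for 18 hours at 37 degrees C. Per-cell GFP summed per well was normalised to unstimulated and stimulated DMSO controls before curve fitting.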
TGFb confirm = confirmation of TGF-b signaling inhibitors in HepG2 reporter cells. shares compounds with TGFb inhibitor. HepG2 CAGA-GFP TGF-b reporter, GFP fluorescence, 18 h; cells stimulated with TGF-beta, 500 pg/mL. Potency, µM (doses to about 46.1 µM), inactives show at the highest dose activity, negative = inhibition, hits mostly inhibitors. hit rate 63% among 1,600; further: potency means the concentration at half of the fitted maximal effect; on the % scale 0 is the no-effect control and ±100 the full control effect; nearly all actives have a fitted effect of over 65% in size
HepG2 tox-2 = toxic to HepG2 cells in TGF-b counterscreen; shares compounds with TGFb inhibitor; HepG2 CAGA-GFP viability, ATP luminescence, 18 h; cells stimulated with TGF-beta, 500 pg/mL; Potency, µM (doses to about 46.1 µM), without a hit: at the top dose activity, negative = cytotoxicity, hits mostly inhibitors; hit rate 27% among 1,600; AID 720535; further: potency means the concentration at half of the fitted maximal effect; on the % scale 0 is the no-effect control and ±100 the full control effect; nearly all actives have a fitted effect of over 70% in size
TGFb CCL64 inh = blocks TGF-b signaling in CCL64 reporter cells; CCL64 CAGA-GFP reporter, TGF-b stimulated, GFP fluorescence, 18 h; shares compounds with TGFb inhibitor; hit rate 41% among 1,600; Potency, µM (highest dose often 46.1 µM), for the others: at the highest dose activity, negative = inhibition, hits mostly inhibitors; further: potency means the concentration at half of the fitted maximal effect; nearly all actives have a fitted effect of over 65% in size
COP TGFb inh = TGF-b inhibition validated with COP promoter | shares compounds with TGFb inhibitor | HepG2 COP-GFP TGF-b reporter, GFP fluorescence, 18 h; cells stimulated by added recombinant TGF-beta | Potency, µM (highest dose often 46.1 µM), for inactives: at the top dose activity, negative = inhibition, most hits filed as inhibitors | hit rate 3% among 1,600 | AID 720537; further: potency means the concentration at half of the fitted maximal effect; nearly all actives have a fitted effect of over 70% in size
An asterisk follows results filed as active; u = inconclusive; x = not tested or not shown; [ ] = dose if it differs, or a comment. Unless noted, the call rests on the fitted dose curve; in most records, active means well fitted curve in the direction sought with a large enough effect; inconclusive means small, poorly fitted or top-dose-only effect, or another doubt; inactive means no such curve, though single readings can be large; an effect the other way counts as inactive or inconclusive.

SMILES	IL-1B inflam inh	TDP1 cell CPT	HepG2 tox-1	DT40 TDP1 no CPT	TDP1 block	TGFb inhibitor	TGFb confirm	HepG2 tox-2	TGFb CCL64 inh	COP TGFb inh
CN(C)c1ncnc2c1nnn2C1OC(CO)C(O)C1O (centres undefined)	96	0.58µM*	-68%	0.33µM*	x	0.56µM*	2.1µM*	u	u	20%
O=C(Nc1ccccc1Cl)NC1(C(=O)NCC2CCCO2)CCCCC1 (centres undefined)	-25	31%	2%	0%	6%	3%	x	x	x	x
CCCNC(=O)c1cnc2sc(N3CCCCCC3)nn2c1=O	x	-23%	-3%	u	5%	-17%	x	x	x	x
CN(Cc1cccs1)C(=O)/C=C/c1ccccc1[N+](=O)[O-]	16	-4%	0%	-28%	7%	3%	x	x	x	x
CC(C)(C)C1(O)CC(C(F)(F)F)=NN1C(=O)Cc1ccc([N+](=O)[O-])cc1 (centres undefined)	1	u	-21%	u	0%	3%	x	x	x	x
Cc1ccc(CNC(=O)NCc2noc3ccc(C)cc23)cc1	x	u	-4%	u	3%	-16%	x	x	x	x
Clc1nc(Cl)nc(N(c2ccccc2)c2ccccc2)n1	1	-8%	-46%	2%	x	u	u	u	u	36%
CCCCCC1OC1C/C=C\C/C=C\C/C=C\CCCC(=O)O (centres undefined)	x	x	x	x	10%	x	x	x	x	x
CC(C)c1ccc(OCC(=O)NCCS(=O)(=O)N2CCN(c3ccc(F)cc3)CC2)cc1	x	-2%	0%	-18%	10%	-7%	x	x	x	x
CCCCCCCCOC(=O)c1cc([N+](=O)[O-])c(Sc2ncnc3nc[nH]c23)c([N+](=O)[O-])c1	-71*	2.6µM*	13µM*	3.3µM*	x	7.1µM*	21µM*	8.2µM*	5.8µM*	u
Cc1ccc(SCC(=O)Nc2cc([N+](=O)[O-])ccc2O)cc1	5	-8%	-31%	-23%	4%	18µM*	4.6µM*	u	u	82%
NS(=O)(=O)c1cc2c(cc1Cl)N[C@@H]([C@@H]1C[C@@H]3C=C[C@H]1C3)NS2(=O)=O	x	5%	x	-3%	7%	x	x	x	x	x
O=C(Nc1cccc(Cl)c1)Nc1nnc(-c2ccncc2)s1	9	7.3µM*	-45%	5.8µM*	8%	7.9µM*	10µM*	u	6.5µM*	64%
CN(C)c1ncnc2c1ncn2C1OC(CO)C(O)C1O (centres undefined)	35	2.9µM*	-69%	2.9µM*	0%	0.63µM*	0.65µM*	5.8µM*	u	5%
CCc1nc2ccc(C(=O)N3CCN(c4cccc(C(F)(F)F)c4)CC3)cc2nc1CC	-18	u	-12%	u	5%	20µM*	u	-24%	u	16%
CCC/C=C(\CCC)C(NC(=O)c1cccs1)c1ccc(C(F)(F)F)cc1 (centres undefined)	x	x	x	x	9%	x	x	x	x	x
CCOc1ccc(C2=Nn3c(nnc3-c3ccccc3OC)SC2)cc1	121	0.21µM*	-23%	0.18µM*	6%	10µM*	0.23µM*	-8%	0.46µM*	-6%
COc1ccc2oc(=Nc3cc(F)ccc3F)c(C(N)=O)cc2c1	-4	4.1µM*	-7%	4.6µM*	-5%	8.9µM*	u	0%	-6%	22%
COC(=O)[C@]12CCCCC=C1N(Cc1ccco1)C(=O)[C@H](CC(=O)NCC13CC4CC(CC(C4)C1)C3)C2	-16	u	x	u	x	x	x	x	x	x
Cn1cnc([N+](=O)[O-])c1Sc1nc(N)nc2c1ncn2C1CC(O)C(CO)O1 (centres undefined)	-15	u	-39%	13µM*	x	4µM*	4.1µM*	u	19%	82%
C/C(=N\NC(=O)c1ccccc1OCCOc1ccccc1)c1ccccc1F	-65*	u	-19%	16µM*	-1%	20µM*	u	u	u	57%
O=C(O)CSCC(=O)NCc1c(Cl)cccc1Oc1ccccc1	26	3%	-5%	6%	4%	15%	x	x	x	x
O=C(NCCN1CCOCC1)c1ccc(Cl)c(S(=O)(=O)N2CCCCCC2)c1	20	-4%	-35%	-19%	1%	2.5µM*	u	-9%	-3%	1%
CC(=O)OC1CC2C(C)(C)C(=O)C=C[C@]2(C)C2CC[C@@]3(C)C(c4ccoc4)OC(=O)C4O[C@@]43[C@]12C (some centres undefined)	x	u	x	u	14%[56.1 µM]	x	x	x	x	x
COc1ccc(S(=O)(=O)N2CCC(C(=O)N3CCc4ccccc4C3)CC2)cc1Cl	u	u	-11%	u	5%	u	u	-26%	u	18%
O=S(=O)(Nc1cc(Sc2cccc3cccnc23)c(O)c2ccccc12)c1ccc(F)cc1	-98*	0.58µM*	1.1µM*	0.92µM*	8%	0.79µM*	12µM*	15µM*	2.6µM*	31%
COc1ccc(S(=O)(=O)Nc2cc(Sc3ncn[nH]3)c(O)c3ccccc23)cc1	x	x	3.5µM*	x	11%	3.2µM*	12µM*	u	2.6µM*	u

Screening results from PubChem.
